Assay results: PubChem BioAssay (NCI)
About 83,000 compounds went through this panel and 20% of them were active in at least one assay; those are over-represented in the sample as a whole.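 In brief: 96-well plates, 48 h treatment, single concentration, percent growth endpoint.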 The source made the active and inactive calls. The calls were made as follows: active = growth percent below 10; inactive = the rest.

Assays:
Assay in all cases: NCI-60 one-dose screen, 48 h (100 = growth as untreated, 0 = no growth, -100 = all killed)
Details in all cases: 10 µM unless noted
DU-145 prostate = test system: DU-145 prostate
K-562 leukemia = test system: K-562 leukemia
MALME-3M melanoma = test system: MALME-3M melanoma
MDA-MB-231 breast = test system: MDA-MB-231 breast
SF-268 CNS = test system: SF-268 CNS
SF-295 CNS = test system: SF-295 CNS
SF-539 CNS = test system: SF-539 CNS
M14 melanoma = test system: M14 melanoma

Measured: growth

N#Cc1c(NC(=O)c2cccs2)[n+]([O-])c2ccc(F)cc2[n+]1[O-]
inactive: DU-145 prostate 103% | K-562 leukemia 91.3% | MALME-3M melanoma 92.4% | MDA-MB-231 breast 87.2% | SF-268 CNS 101% | SF-295 CNS 100% | SF-539 CNS 98.1% | M14 melanoma 101%

CCCCCCCC(=O)SCC/C=C/[C@@H]1CC(=O)NCc2cc(ccn2)C2=N[C@@](C)(CS2)C(=O)N[C@@H](C(C)C)C(=O)O1
active: MDA-MB-231 breast 3.63% | SF-295 CNS -62.2% | M14 melanoma 4.89%
inactive: DU-145 prostate 11.8% | K-562 leukemia 10.3% | MALME-3M melanoma 11.4% | SF-268 CNS 11.8% | SF-539 CNS 17%

CC(C)n1c(NCCc2ccc(O)c(O)c2)nc2c1c(=O)n(C)c(=O)n2C
inactive: DU-145 prostate 102% | K-562 leukemia 97.1% | MALME-3M melanoma 97.9% | MDA-MB-231 breast 92.2% | SF-268 CNS 94.2% | SF-295 CNS 106% | SF-539 CNS 104% | M14 melanoma 98.8%

CCN1/C(=C/C=C/c2n(-c3ccccc3)c3ccc(-c4nc5ccccc5s4)cc3[n+]2CC)N(c2ccccc2)c2ccc(-c3nc4ccccc4s3)cc21
inactive: K-562 leukemia 10.2% | MDA-MB-231 breast 16.9%
active: DU-145 prostate -47.9% | MALME-3M melanoma -44.5% | SF-268 CNS 9.74% | SF-295 CNS -30.4% | SF-539 CNS -13.7% | M14 melanoma -11.2%

N#CC1(C#N)C(c2cccs2)NC(c2cccs2)C1(C#N)C#N (stereo unspecified)
inactive: DU-145 prostate 102% | K-562 leukemia 95.8% | MALME-3M melanoma 99.2% | MDA-MB-231 breast 104% | SF-268 CNS 98.1% | SF-295 CNS 95.6% | SF-539 CNS 97.6% | M14 melanoma 102%

COc1ccc(CCCc2c3[n+](cc4c(OC)c(OC)ccc24)CCc2cc4c(cc2-3)OCO4)cc1
inactive: DU-145 prostate 79.3% | K-562 leukemia 57.8% | MALME-3M melanoma 94.4% | MDA-MB-231 breast 84.6% | SF-268 CNS 63% | SF-295 CNS 78.9% | SF-539 CNS 92.3% | M14 melanoma 85.1%

CCOC(=O)C1=C(C)N=C2Sc3cccc(OC)c3N2[C@H]1c1ccccn1
inactive: DU-145 prostate 105% | K-562 leukemia 101% | MALME-3M melanoma 91.2% | MDA-MB-231 breast 90.6% | SF-268 CNS 94.2% | SF-295 CNS 101% | SF-539 CNS 103% | M14 melanoma 103%

COc1ccc2c(CCCCC(c3ccccc3)c3ccccc3)c3[n+](cc2c1OC)CCc1cc2c(cc1-3)OCO2
active: DU-145 prostate -80% | K-562 leukemia -7.74% | MALME-3M melanoma -80.9% | MDA-MB-231 breast -75.1% | SF-268 CNS -60.7% | SF-295 CNS -84.2% | SF-539 CNS -64.5% | M14 melanoma -76.1%

CCCCCCCCCCCC[n+]1ccccc1
inactive: DU-145 prostate 16% | SF-268 CNS 11.5%
active: K-562 leukemia 6.1% | MALME-3M melanoma 0.501% | MDA-MB-231 breast -2.58% | SF-295 CNS -36.5% | SF-539 CNS -2.41% | M14 melanoma -41.3%

NN1C(=O)CSC1=S
inactive: DU-145 prostate 108% | K-562 leukemia 101% | MALME-3M melanoma 109% | MDA-MB-231 breast 105% | SF-268 CNS 95.9% | SF-295 CNS 105% | SF-539 CNS 105% | M14 melanoma 97.6%

O=C(N/N=C/c1ccc(Cl)cc1)c1cc(-c2cc3ccccc3o2)nn1-c1ccccc1
inactive: DU-145 prostate 87% | K-562 leukemia 91.1% | MALME-3M melanoma 105% | MDA-MB-231 breast 92.5% | SF-268 CNS 108% | SF-295 CNS 107% | SF-539 CNS 84.9% | M14 melanoma 99.3%

COc1cc2c(cc1OCCCCCCN1CCN(c3ncnc4ccccc34)CC1)N=CC1CCCN1C2=O (stereo unspecified)
active: DU-145 prostate 4.65% | K-562 leukemia -15.9% | MALME-3M melanoma -65.9% | MDA-MB-231 breast -29.1% | SF-268 CNS -2.27% | SF-295 CNS -45.5% | SF-539 CNS -56.3% | M14 melanoma -85.5%

O=C1CSC(c2c(F)cccc2Cl)N1NC(=O)C(O)(c1ccccc1)c1ccccc1 (stereo unspecified)
inactive: DU-145 prostate 108% | K-562 leukemia 80.3% | MALME-3M melanoma 82.1% | MDA-MB-231 breast 93% | SF-268 CNS 112% | SF-295 CNS 94.3% | SF-539 CNS 100% | M14 melanoma 94.5%

CC(=O)OC1Oc2ccccc2-c2oc(=O)c(-c3cc4ccc(N(C)C)cc4oc3=O)cc21 (stereo unspecified)
inactive: DU-145 prostate 19.1% | MDA-MB-231 breast 59.5% | SF-268 CNS 73.1% | SF-539 CNS 69.4% | M14 melanoma 47.2%
active: K-562 leukemia 1.45% | MALME-3M melanoma 4.74% | SF-295 CNS 6.73%

COc1ccc2c(CCCC(c3ccccc3)c3ccccc3)c3[n+](cc2c1OC)CCc1cc2c(cc1-3)OCO2
active: DU-145 prostate -13.4% | K-562 leukemia -15.4% | MALME-3M melanoma -66.7% | MDA-MB-231 breast -63.4% | SF-268 CNS -58% | SF-295 CNS -32.2% | SF-539 CNS -38.1% | M14 melanoma -67.5%

CC[n+]1c(/C=C/C=C2\N(C)c3ccccc3C2(C)C)sc2ccccc21
inactive: DU-145 prostate 20.3% | MALME-3M melanoma 13.6% | SF-268 CNS 25.6% | SF-539 CNS 19.9% | M14 melanoma 12.6%
active: K-562 leukemia 2.44% | MDA-MB-231 breast 8.67% | SF-295 CNS -6.72%

CCOC(=O)C1=C(C)NC(=O)NC1c1cc(=O)oc2ccc(C)cc12 (stereo unspecified)
inactive: DU-145 prostate 104% | K-562 leukemia 103% | MALME-3M melanoma 99% | MDA-MB-231 breast 106% | SF-268 CNS 101% | SF-295 CNS 96.9% | SF-539 CNS 102% | M14 melanoma 102%

CC(N)C(Cc1ccc(Cl)cc1)c1ccc(Cl)cc1 (stereo unspecified)
active: K-562 leukemia 0.46%
inactive: DU-145 prostate 61% | MALME-3M melanoma 80.3% | MDA-MB-231 breast 35.5% | SF-268 CNS 62.6% | SF-295 CNS 84.9% | SF-539 CNS 80.8% | M14 melanoma 47.6%

Cc1cc2c3c(cccc3c1)C(=O)c1ccccc1-2
inactive: DU-145 prostate 98.9% | K-562 leukemia 98.8% | MALME-3M melanoma 90.8% | MDA-MB-231 breast 92.6% | SF-268 CNS 92% | SF-295 CNS 103% | SF-539 CNS 97.2% | M14 melanoma 92.6%

Clc1nc(Cl)c2ncn(CC#CCn3cnc4c(Cl)nc(Cl)nc43)c2n1
active: DU-145 prostate -87.2% | K-562 leukemia -13% | MALME-3M melanoma -74.5% | MDA-MB-231 breast -52.6% | SF-268 CNS -37.8% | SF-295 CNS 5.67% | SF-539 CNS -65.7% | M14 melanoma 7.78%

Cc1ccccc1Nc1nc2nonc2nc1Nc1cccc(C)c1C
inactive: DU-145 prostate 71.9% | K-562 leukemia 39.5% | MALME-3M melanoma 78.6% | MDA-MB-231 breast 72.7% | SF-268 CNS 72.8% | SF-295 CNS 41.5% | SF-539 CNS 88.1% | M14 melanoma 58.4%

CC1(/C=N/NC(N)=S)NC(=O)NC1=O (stereo unspecified)
inactive: DU-145 prostate 107% | K-562 leukemia 89.4% | MALME-3M melanoma 107% | MDA-MB-231 breast 99.2% | SF-268 CNS 102% | SF-295 CNS 108% | SF-539 CNS 110% | M14 melanoma 103%

CCCCCCCC(=O)SCC/C=C/[C@@H]1CC(=O)NCc2cccc(n2)C2=N[C@@](C)(CS2)C(=O)N[C@@H](C(C)C)C(=O)O1
inactive: DU-145 prostate 12.3% | K-562 leukemia 11.1% | MALME-3M melanoma 22.7% | MDA-MB-231 breast 10.2% | SF-268 CNS 11.1% | SF-539 CNS 20%
active: SF-295 CNS -62.4% | M14 melanoma 5.95%

Nc1c2c(c(O)c3c1=C(CO)C=N3)=NCCS2
active: DU-145 prostate -93% | K-562 leukemia -33.1% | MALME-3M melanoma -96.6% | MDA-MB-231 breast 2.38% | SF-268 CNS -47.9% | SF-295 CNS -94.5% | SF-539 CNS -95.8% | M14 melanoma -89.7%

CC1(C)NC(=O)c2[nH]c3c(Cl)c(Cl)ccc3c2C1C#N (stereo unspecified)
inactive: DU-145 prostate 92.9% | K-562 leukemia 69.2% | MALME-3M melanoma 99.7% | MDA-MB-231 breast 91.2% | SF-268 CNS 94.8% | SF-295 CNS 59.3% | SF-539 CNS 85.4% | M14 melanoma 106%

CCCc1cc2cc(-n3nc(C)c4c3CC(C)(C)CC4=O)cc(NC3CCC(O)CC3)c2c(=O)[nH]1 (stereo unspecified)
inactive: DU-145 prostate 38.8% | K-562 leukemia 10% | MALME-3M melanoma 29.9% | SF-268 CNS 50.2% | SF-539 CNS 37.8% | M14 melanoma 23.6%
active: MDA-MB-231 breast -0.14% | SF-295 CNS -35.6%

CC(C)(C)C(=O)OCOP(=O)(OCOC(=O)C(C)(C)C)C1CCCN(OC(=O)c2ccccc2)C1=O (stereo unspecified)
inactive: DU-145 prostate 36.9% | MALME-3M melanoma 29.4% | MDA-MB-231 breast 12.7% | SF-268 CNS 36% | SF-295 CNS 57.3% | SF-539 CNS 53% | M14 melanoma 47.2%
active: K-562 leukemia 9.43%

C[C@@H](C[C@H](CCO)c1cc(C(F)(F)F)cc(C(F)(F)F)c1)c1ccc2ccccc2c1
inactive: DU-145 prostate 93.2% | K-562 leukemia 33% | MALME-3M melanoma 87.9% | MDA-MB-231 breast 93.6% | SF-268 CNS 81.8% | SF-295 CNS 77.8% | SF-539 CNS 94.2% | M14 melanoma 79.7%

CCC1(/C=N/NC(N)=S)NC(=O)NC1=O (stereo unspecified)
inactive: DU-145 prostate 112% | K-562 leukemia 109% | MALME-3M melanoma 107% | MDA-MB-231 breast 102% | SF-268 CNS 106% | SF-295 CNS 107% | SF-539 CNS 109% | M14 melanoma 103%

CC(=O)C(C(C)=O)C(c1ccccc1)C(C(C)=O)C(C)=O
inactive: DU-145 prostate 108% | K-562 leukemia 95.9% | MALME-3M melanoma 108% | MDA-MB-231 breast 97.5% | SF-268 CNS 108% | SF-295 CNS 96.7% | SF-539 CNS 101% | M14 melanoma 96.5%

Cc1nn(-c2nc3ccccc3[nH]2)c2c1C(c1ccc(OCc3ccc(F)cc3)cc1)CC(=O)N2 (stereo unspecified)
inactive: DU-145 prostate 96% | K-562 leukemia 87.6% | MALME-3M melanoma 81.3% | MDA-MB-231 breast 42.8% | SF-268 CNS 46.7% | SF-295 CNS 19% | SF-539 CNS 56.7% | M14 melanoma 58.5%

COc1cc(-c2nc(C(=O)NCC(=O)O)nn2-c2ccc(Cl)cc2)cc(OC)c1OC
inactive: DU-145 prostate 111% | K-562 leukemia 89.4% | MALME-3M melanoma 111% | MDA-MB-231 breast 106% | SF-268 CNS 108% | SF-295 CNS 95.2% | SF-539 CNS 102% | M14 melanoma 98.5%
